Hits are enriched below; roughly 12% of the tested compounds scored in any of these assays.
SARS PLpro yeast – blocks SARS-CoV papain-like protease in a yeast assay | 330,000 compounds, 0.19% hits | S. cerevisiae expressing SARS-CoV PLpro, growth rescue | Potency, µM (series often up to 32.9 µM), inactives show at the top dose activity, positive = growth rescue, hits mostly activators; calls by dose curve; note: 0% is about no effect; nearly all actives have a fitted effect of over 55% in size
Pf growth 96h – inhibits malaria parasite growth, 96 h; Potency, µM (highest dose often 28.7 µM), for inactives: at the top dose activity change, negative = inhibition, most hits filed as inhibitors; P. falciparum luciferase reporter growth, 96 h; 320,000 compounds, 6.9% hits; note: % is set by controls: 0 for no effect and ±100 for the full control effect
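P. falciparum expressing integrated firefly luciferase, in erythrocytes at 2% hematocrit, 0.05% parasitemia, incubated with compounds 96 h at 37 C, 5% CO2. Growth inhibition read as loss of luminescence; two-generation exposure targets delayed-death apicoplast inhibitors.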
Sm TGR block – blocks Schistosoma mansoni thioredoxin glutathione reductase | Q962Y6 | purified TGR, DTNB reduction, TNB absorbance 405 nm | Potency, µM (titrated, usually from 114 µM), inactives show at the top dose activity change, negative = inhibition, actives largely listed as inhibitors | 360,000 compounds, 3% hits | AID 485364; note: % is set by controls: 0 for no effect and ±100 for the full control effect; nearly all actives have a fitted effect of over 60% in size
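TGR 20 nM + NADPH 100 uM (dispensed conc.), cpd preinc 15 min RT; start with NADPH (500 uM addition) then DTNB (15 mM addition). Kinetic TNB absorbance, 405 nm filter. Four-parameter Hill fit across titration.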
Pf growth 48h – P. falciparum growth inhibition at 48 hours (one generation). 310,000 compounds, 5.9% hits. Potency, µM (top dose mostly 28.7 µM), without a hit: at the top dose activity change, negative = inhibition, most hits filed as inhibitors. P. falciparum luciferase growth in erythrocytes, 48 h; note: % is set by controls: 0 for no effect and ±100 for the full control effect
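Growth was read as firefly luciferase luminescence after a 48 h, 37 C, 5% CO2 exposure of compounds to reporter-bearing P. falciparum cultures (0.1% parasitemia, 2% hematocrit final) in Albumax-supplemented RPMI 1640.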
* marks the source's active call; other numbers are inactive results; u = inconclusive; x = not tested or not shown; [ ] = another dose, or the depositor's remark. Unless noted, calls come from the whole dose curve; as a rule, active = well fitted curve in the direction sought with a large enough effect; inconclusive = small, poorly fitted or top-dose-only effect, or another doubt; inactive = no such curve, though single readings can be large; an effect the other way counts as inactive or inconclusive. Potency is the fitted concentration of half-maximal effect.

SMILES	SARS PLpro yeast	Pf growth 96h	Sm TGR block	Pf growth 48h
CCn1c(CC(=O)Nc2ccc(OC)cc2)nnc1SCC(=O)N1CCOCC1	-5%	u	-18%	8%
CC(C(=O)Nc1cc(C(F)(F)F)ccc1N1CCOCC1)N1C(=O)C2CCCCC2C1=O (stereo unspecified)	8%	23%	4%	-8%
COc1cc(-c2nnc(SCC(=O)Nc3ccc(F)c(Cl)c3)o2)cc(OC)c1OC	x	x	-10%	x
CCOc1ccc(OCC)c(S(=O)(=O)n2cnc(C)c2)c1	2%	35%	-22%	u
CN1C(=O)NC(c2ccccc2)C2=C1CN(Cc1ccco1)C2=O (stereo unspecified)	0%	8%	35µM*	4%
O=S(=O)(Nc1ccc2c(c1)OCO2)c1ccc(Cl)cc1F	0%	13%	-13%	-5%
CC(/C=C1\SC(=S)N(CCCC(=O)Nc2ccc(C(=O)O)cc2)C1=O)=C\c1ccccc1	-23%	u	-6%	u
Cn1c(Nc2ccc(Cl)cc2)cc(=O)n(C)c1=O	-1%	-10%	20µM*	u
CCOC(=O)c1cc(S(=O)(=O)N2CCN(c3cc(C)ccc3C)CC2)[nH]n1	x	x	-1%	x
O=C(Nc1cccc([N+](=O)[O-])c1)c1cc2ccccc2cc1O	-6%	1.9µM*	7%	5.2µM*
Cc1[nH]c(C)c(S(=O)(=O)NCc2ccc(Cl)cc2)c1C(=O)N1CCCC1	33%	3%	-1%	8%
CCc1ccccc1N1C(=O)NC(=O)/C(=C\c2cc(C)n(C)c2C)C1=O	4%	u	-17%	4%
Cc1cc2cc(CN(CCCN3CCOCC3)C(=O)NC3CCCCC3)c(=O)[nH]c2cc1C	-1%	240%	u	4.7µM*
COc1cccc(CC2(CO)CCCN(Cc3sc(N4CCCC4)nc3Cl)C2)c1 (stereo unspecified)	0%	15µM*	u	u
CCOc1ccc(N(C(=O)CNC(=O)c2cccs2)C(C(=O)NCC2CCCO2)c2ccc(OC)c(OC)c2)cc1 (stereo unspecified)	-1%	-5%	x	9.3µM*
COc1ccc(-c2c(C)nn3c(N)c(-c4ccccc4)cnc23)cc1OC	-2%	-12%	40µM*	u
Cc1ccc(C2CC(c3cccs3)=NN2C(=O)CCl)cc1 (stereo unspecified)	-5%	1.9µM*	2.5µM*	13µM*
Cc1cc(C)c(C#N)c(SCC(=O)C(C)(C)C)n1	2%	-5%	-9%	9%
Cc1ccc2cc(C#N)c(SCC(=O)NCc3ccco3)nc2c1	7%	10%	35µM*	22%
COc1cc(C#N)ccc1OC(=O)C1CCN(C(=O)c2ccc(F)cc2)CC1	-6%	12%	-2%	4%
COc1cccc(CNc2ccc(N3CCC(C)CC3)cc2)c1OC	8%	u	u	1.9µM*
CCCn1c(O)c(N=NC(=O)CNC(=O)c2cccnc2)c2ccccc21	0%	36%	1%	-17%
C[C@H](CO)N1C[C@H](C)[C@@H](CN(C)Cc2ccc(C(=O)O)cc2)Oc2c(cccc2N(C)C)C1=O	1%	x	x	x
Cc1ccc(NS(=O)(=O)c2ccc(C(=O)NCCCN3CCCC3=O)cc2)cc1	4%	u	-22%	-1%
CCCn1cc(S(=O)(=O)CC(=O)Nc2ccc(OCC)cc2)c2ccccc21	-5%	20%	-18%	13µM*
SMILES	SARS PLpro yeast	Pf growth 96h	Sm TGR block	Pf growth 48h
C[C@H](NC(=O)[C@@H]1CCC(=O)N1Cc1ccco1)c1ccccc1	1%	10%	50µM*	16%
Cc1cc(C)cc(N(CC(=O)NCc2ccco2)C(=O)c2snc(C(N)=O)c2N)c1	-1%	4.7µM*	-28%	-17%
COc1ccc(OCC(=O)N2CCN(c3cccc(Cl)c3)CC2)cc1	-1%	u	-27%	x
CC(=O)c1c(C)[nH]c(C(=O)OCC(=O)NCc2cccs2)c1C	3%	112%	-2%	64%
COC(CN(C)C(=O)c1ccc(CS(=O)(=O)c2ccccc2C)o1)OC	3%	u	50µM*	34%
CC(C)OCCCN(C)C1CCN(S(=O)(=O)c2ccc(-c3cc(C(F)(F)F)no3)s2)CC1	11%	u	0%	12µM*
Cc1ccc(C(=O)NC(c2ccccc2)C(Cl)Cl)cc1 (stereo unspecified)	-2%	u	-5%	0%
Cc1ccc(C)n1-c1nnc(N2CCCC(C(=O)NCc3cccc(Cl)c3)C2)s1 (stereo unspecified)	x	x	-29%	x
CSc1ccc(CCNC(=O)C2=C(C)C(=O)OC23CCCCC3)cc1	x	x	9%	x
COc1ccc(NC(=O)CC2C(=O)N(c3cccc(OC)c3)C(=O)N2Cc2ccc3c(c2)OCO3)cc1 (stereo unspecified)	x	x	-6%	x
CCOC(=O)C(C)NC(=O)c1cc2c(=O)[nH]c3ccc(C)cc3c2s1 (stereo unspecified)	x	x	5%	x
O=C(/C=C/c1ccncc1)c1cc(Cl)ccc1O	-4%	9.3µM*	u	u
NC(=O)[C@@H]1[C@@H]2C(=O)N(c3ccc(F)cc3)C(=O)[C@@H]2[C@H]2C=Cc3ccccc3N21	0%	u	32µM*	u
CCN(CC)S(=O)(=O)c1ccc(NCCCn2ccnc2)c([N+](=O)[O-])c1	-1%	u	-2%	u
COc1ccccc1N(C(=O)CNS(=O)(=O)c1ccccc1)C(C(=O)NCc1ccco1)C(C)C (stereo unspecified)	5%	5.2µM*	-25%	u
S=C(NCCc1ccccc1)N1CCN(C(=S)NCCc2ccccc2)CC1	-1%	18%	-7%	-13%
O=C(NCc1ccccc1)C(c1ccc(F)cc1)N(C(=O)c1csnn1)c1ccccc1 (stereo unspecified)	4%	7%	-12%	-18%
CCOC(=O)C1(CCc2ccccc2)CCN(Cc2ccc(C(=O)OC)cc2)CC1	-5%	-8%	-1%	u
Cc1ccc(C(=O)NCC(=O)OCc2cc(=O)n3nc(C4CCCCC4)sc3n2)cc1	x	x	-4%	x
Cc1cccc(CS(=O)(=O)Cc2ccc(C(=O)NCc3ccccc3)o2)c1	5%	u	45µM*	3%
C=CCc1cc(C=C2C(=O)N(C)C(=O)N(C)C2=O)cc(OCC)c1OCc1ccccc1	9%	-11%	32µM*	-10%
CCOC(=O)Cn1cc(C#N)c2cccc(CC)c21	0%	0.74µM*	9%	u
CC(C)Cn1c(-c2ccncc2)n[nH]c1=S	-1%	3.7µM*	0%	3%
CCOc1cc(C(=O)NCCC(=O)N2CCC3(CC2)NCCc2[nH]cnc23)cc(OCC)c1OCC	-1%	17%	1%	-7%
CCCCc1ccc(S(=O)(=O)Nc2nnc(C)s2)cc1	-23%	u	10%	-4%
